This is a sample that favours compounds with a hit; in the whole collection about 6.7% have one here.
FBA Mtb inh – inhibitors of M. tuberculosis fructose-bisphosphate aldolase | P9WQA3 | purified M. tuberculosis FBA, fluorescence read-out | inhibition, % at 1 µM | 2.3% of 360,000 active | AID 588726; in the data active = inhibition above about 27%
BoNT A protease – inhibitors of Botulinum neurotoxin A light chain protease; multiplex microsphere protease substrate cleavage, flow cytometry; inhibition, % at 10 µM; 0.17% of 360,000 active; AID 588499
Autofluor counter – flagged as autofluorescent in microsphere protease counterscreen. fluorescence intensity (concentration not given with the values). 3.1% of 360,000 active. compound autofluorescence counterscreen, microsphere flow cytometry; hits give high values. AID 624483; in the data active = fluorescence intensity above about 16000; inconclusive = no clear call, values can overlap the other calls
BoNT-F LC inh – BoNT F light chain protease inhibition; AID 588497; 0.22% of 360,000 active; inhibition, % at 10 µM; Multiplex microsphere protease cleavage assay, flow cytometry; in the data active = inhibition above about 35%, passing the limit was not always enough; inconclusive = no clear call, values can overlap the other calls
Anthrax LF inh2 – blocks Bacillus anthracis lethal factor protease; inhibition, % at 10 µM; AID 588501; 0.12% of 360,000 active; multiplex microsphere protease cleavage assay, LF
GDH-TPI inh – counter-screen for M. tuberculosis FBA inhibitors: GDH-TPI coupled enzymes. GDH-TPI coupled enzyme counterscreen, NADH absorbance. inhibition, % at 4.8 µM. 1.2% of 360,000 active. AID 588335; in the data active = inhibition above about 30%
Hits are given with their value; n = inactive; u = inconclusive; x = not tested or not shown; + = active, no number. Cut-off read from the data, not from the text of the source, unless noted: active = inhibition above about 30%; inconclusive = no clear call, values can overlap the other calls; inactive = below that.

SMILES	FBA Mtb inh	BoNT A protease	Autofluor counter	BoNT-F LC inh	Anthrax LF inh2	GDH-TPI inh
NS(=O)(=O)c1ccc(N2N=C(c3ccccc3)CC2c2cccc(F)c2)cc1 (stereo not drawn)	+	n	n	n	n	n
COc1ccc(-c2noc(CSc3nnc(Cc4ccccc4)n3-c3ccc(Cl)cc3)n2)cc1	n	n	24663	n	n	n
CNc1ccc(/C=C(\C#N)C(=O)Nc2ccccn2)cc1[N+](=O)[O-]	n	n	n	38	33	n
COc1ccc(/C=C/C(=O)Nc2cccc(S(=O)(=O)NC3=NCCCCC3)c2)c(OC)c1	n	n	n	n	n	36.0
CCOC(=O)c1c(C)n(-c2ccc(OC)cc2)c2ccc(O)c(CN(C)C)c12	n	n	n	n	n	n
Cc1ccccc1-c1nc(CN2CCC(C(=O)NCc3cccnc3)CC2)c(C)o1	n	u	22517	n	n	n
O=C1NC(=O)/C(=C/c2cccc([N+](=O)[O-])c2)N1	n	n	n	n	n	n
COc1ccc(/C=N/Nc2nc(N)cc(Cl)n2)cc1OC	n	n	n	n	n	n
O=C(Nc1cccc(-c2nc3ccccc3o2)c1)c1ccc(N2C(=O)C3C4C=CC(C4)C3C2=O)cc1 (stereo not drawn)	n	n	n	n	n	n
Cc1ccc(C(=O)NNC(=O)Cc2nc3nc(C)cc(C)n3n2)cc1	n	n	n	n	n	n
COc1ccc2c(c1)CC/C(=C\c1ccc(OC)c(Cn3cccn3)c1)C2=O	n	n	n	n	n	38
CCCOc1ccc(/C=C2\SC(N)=NC2=O)cc1OC	n	n	n	n	n	n
Cc1ccc(NC(=O)c2sc3ncn(CC(=O)N4CCOCC4)c(=O)c3c2C)c(Br)c1	n	n	n	n	n	n
Cc1ccc(S(=O)(=O)Nc2cccc3c2O[C@H](CN(C)Cc2ccccc2)[C@@H](C)CN([C@H](C)CO)C3=O)cc1	n	n	n	n	n	n
Cc1ccccc1NC(=O)c1cc2c(=O)n3cccc(C)c3nc2s1	n	n	n	n	n	n
CCCCOc1ccc(C(=O)NCCC(=O)NCCCC(=O)OCC)cc1	n	u	n	u	n	n
N#C/C(=C\c1ccc(O)c(O)c1)C(=O)N1CCc2ccccc21	n	n	n	n	n	n
Cc1cnc(NC(=O)CN2CCN(c3ccccc3F)CC2)s1	n	n	n	n	n	n
COC(=O)COc1ccc(S(=O)(=O)NCCC2=CCCCC2)cc1C	n	n	22566	n	n	n
Nc1nc(CN2CCN(c3ccccc3F)CC2)nc(Nc2ccccc2)n1	n	n	16781	n	n	n
Cc1cc2nccc(-c3ccc(F)cc3)n2n1	n	n	n	n	n	n
O=C(Nc1ccccc1)Nc1cccc(Cl)c1	n	n	n	n	n	n
COc1ccc2c(c1)C1=C(CC2)C(c2ccc(C)cc2)NC(=S)N1 (stereo not drawn)	n	n	n	n	n	n
COc1ccc(NC(=O)c2cccnc2C(=O)O)c(OC)c1	n	n	20348	n	n	n
COCCN1C=C(C(=O)OC)C(c2cc(Br)c(OC)c(OC)c2)C(C(=O)OC)=C1	+	n	n	n	n	n
SMILES	FBA Mtb inh	BoNT A protease	Autofluor counter	BoNT-F LC inh	Anthrax LF inh2	GDH-TPI inh
CN(C)S(=O)(=O)N1CCN(c2ccc(Cl)cc2)CC1	n	n	16470	n	n	n
COc1cccc(CNC(=O)CCCn2ccc3cc(S(=O)(=O)N4CCCC4)ccc32)c1	n	n	n	n	n	n
CC1CCN(C(=O)CCN2C(=O)C3C4C=CC(C4)C3C2=O)CC1 (stereo not drawn)	n	n	n	n	n	n
O=C(c1ccccc1)c1ccc2c(c1)OCCOCCOCCOCCO2	n	n	n	n	n	n
COc1ccc(C(=O)c2c(-c3ccc(OC)cc3)oc3ccccc23)cc1	n	n	n	n	n	n
S=C(Nc1ccc(Cl)c(Cl)c1)NC1CCCCC1	n	n	21140	n	n	n
CCOC(=O)CSc1nc(=O)n2ccc(C)cc2n1	n	n	n	n	n	n
COc1cccc(C(=O)N(Cc2ccc3c(c2)OCO3)Cc2nc3ccccc3c(=O)[nH]2)c1	n	n	n	n	n	n
COC(=O)/C(C#N)=C/N(C)C	n	x	x	x	x	n
O=C(NCc1cccnc1)c1ccc2c(c1)OCO2	n	u	22188	n	n	n
Nc1nc(Nc2cccc(F)c2)nc2ccccc12	n	n	n	n	n	n
COc1cc2[nH]cc(C(=O)NCCc3ccccc3)c(=O)c2cc1OC	n	n	17186	n	n	n
Cc1[nH]n(-c2ccc([N+](=O)[O-])cc2)c(=O)c1C=NCCc1ccc(S(N)(=O)=O)cc1	n	n	n	n	n	n
COC(=O)C1=C(C)N=C2SCCC(=O)N2C1c1ccc(C(=O)OC)cc1 (stereo not drawn)	n	n	24822	n	n	n
Cc1c(C)c2c(OCC(=O)N[C@@H](CC(C)C)C(=O)O)cc3c(c2oc1=O)CCC(C)(C)O3	+	n	n	n	n	n
Cc1cc(=O)c2ccccc2n1Cc1ccccc1	n	n	n	n	n	n
CNc1cncc(-c2cccc(C(=O)NCCN(C)C)c2)n1	121.4	n	n	n	n	n
Cc1cccc(C)c1-n1c(C)cc(/C=C2\NC(=O)NC2=O)c1C	n	n	n	n	n	33
O=C(NCc1ccco1)c1cc2n(n1)C(C(F)(F)F)CC(c1ccc(Cl)c(Cl)c1)N2 (stereo not drawn)	n	n	17695	n	n	n
Cc1ccc(C(=O)Nc2ccccc2N2CCCCC2)cc1S(=O)(=O)N1CCOCC1	n	x	x	x	x	n
O=[N+]([O-])c1ccc(N2N=C(c3ccccc3)CC2c2ccccc2O)cc1 (stereo not drawn)	n	n	n	n	n	n
CCOC(=O)CCc1c(C)nc2c(c(C)nn2-c2ccc(C)cc2)c1C	n	n	n	n	n	n
COC(=O)c1ccc(Cn2cc(Cl)cn2)cc1	n	n	n	n	n	n
CCOCCCn1c(=S)[nH]c2cc(C(=O)NCCOC)ccc2c1=O	n	n	19971	n	n	n

Screening results: PubChem BioAssay, several laboratories
